rTrxR1 inhibitor = qHTS Assay for Inhibitors of Mammalian Selenoprotein Thioredoxin Reductase 1 (TrxR1): qHTS. 390,000 tested, 1% active. Potency, µM (series often up to 114 µM), usual class: inhibitors. Thioredoxin reductase 1, cytoplasmic (Rattus norvegicus), O89049. recombinant rTrxR1, NADPH fluorescence consumption, selenite substrate. AID 588453, 2011; further: nearly all actives have a fitted effect of over 65% in size
Target sequence (O89049 whole entry, looked up): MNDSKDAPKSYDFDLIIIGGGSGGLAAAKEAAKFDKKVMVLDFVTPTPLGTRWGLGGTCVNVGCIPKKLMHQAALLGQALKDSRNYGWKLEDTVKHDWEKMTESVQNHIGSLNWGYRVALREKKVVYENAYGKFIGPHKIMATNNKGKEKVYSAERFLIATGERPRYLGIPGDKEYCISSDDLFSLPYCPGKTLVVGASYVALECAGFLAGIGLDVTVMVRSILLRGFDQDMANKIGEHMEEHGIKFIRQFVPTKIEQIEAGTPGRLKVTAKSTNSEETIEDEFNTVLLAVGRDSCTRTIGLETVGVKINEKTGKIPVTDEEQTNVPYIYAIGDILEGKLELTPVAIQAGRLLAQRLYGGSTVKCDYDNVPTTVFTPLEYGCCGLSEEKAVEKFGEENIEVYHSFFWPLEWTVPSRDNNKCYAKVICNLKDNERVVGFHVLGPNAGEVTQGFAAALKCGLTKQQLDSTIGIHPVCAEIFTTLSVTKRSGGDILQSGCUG
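Rat TrxR1 (90 nM in the dispensed reagent) was pre-reduced with 400 uM NADPH for 5 min at room temperature, then incubated with compound for 15 min. After 400 uM selenite was added, NADPH fluorescence (Ex 340/Em 450 nm) was followed for 8 min.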
TrxR1 substrate = qHTS Assay for Substrates of Mammalian Selenoprotein Thioredoxin Reductase 1 (TrxR1): qHTS; Thioredoxin reductase 1, cytoplasmic (Rattus norvegicus), O89049; purified TrxR1 substrate turnover, NADPH consumption readout; Potency, µM (series often up to 114 µM); 390,000 tested, 0.01% active; further: nearly all actives have a fitted effect of over 50% in size
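Rat TrxR1, dispensed at 90 nM, was prereduced with 400 uM NADPH (final) for 5 min at ~22 deg C, then incubated with compound 15 min before 400 uM selenite. A first-read NADPH fluorescence drop versus no-compound background flagged substrates.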
Giardia kill = Small Molecules that selectively kill Giardia lamblia: qHTS. 340,000 tested, 0.15% active. activity change, % at 7.66 µM, hits read low. Giardia lamblia trophozoite viability; in the data active means activity change below about -80%; inconclusive means between about -30% and that limit;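 further: parasites exposed to compound for two days anaerobically before the ATP read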
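Media and compound were dispensed first, then trophozoites at 100 cells/well; plates sat 48 hrs at 37 deg C without oxygen before ATP luminescence reagent was added and read after 15-30 min at room temperature.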
PI4K2A inh = qHTS for small molecular inhibitors of PI4K2A | 420,000 tested, 0.13% active | purified PI4K2A, ADP-Glo luminescence, 1 h; hits give low values | activity change, negative = inhibition, % at 76.9 µM | AID 1346378, 2018 | Phosphatidylinositol 4-kinase type 2-alpha (Homo sapiens), Q9BTU6; in the data active means activity change below about -50%; inconclusive means mostly about -30% to -49%
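In this quantitative HTS, ADP production by PI4K2A was quantified luminescently after 1 h at ambient temperature; 100 microM adenosine served as plate-quality control.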
GALK inh = qHTS Assay for Inhibitors of Human Galactokinase (GALK); 270,000 tested, 0.007% active; P51570; Purified GALK, Kinase-Glo residual ATP luminescence; Potency, µM (highest dose often 57.5 µM), most hits filed as inhibitors
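The enzyme phosphorylates galactose (100 uM) using ATP (35 uM); inhibition is detected as higher residual ATP, quantified by bioluminescence after 1 h reaction at room temperature, pH 8.0.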
FBPA coupling cs = qHTS Assay for Inhibitors of Fructose-1,6-bisphosphate Aldolase from Giardia Lamblia: Coupling assay counterscreen; coupling enzyme system counterscreen, AmpLite Red fluorescence; activity change, negative = inhibition, % at 58.2 µM, hits read low; AID 2472, 2010; 290,000 tested, 0.67% active; in the data active means activity change below about -30%
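Activity here indicates interference with the coupling reaction, not aldolase inhibition. Compounds at 57.5 uM final met coupling enzymes for 10 min at RT; substrate and AmpLite Red detection followed, with a 525/598 nm fluorescence read after 20 min.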
Numbers stand for hits; 0 = inactive; ? = inconclusive; - = no result shown; ! = not confirmed by another sample; [ ] = another dose, or the depositor's remark. Rows were chosen to be rich in hits. Some 1.5% of all compounds tested hit in one or more screens of this group. Unless noted, the call rests on the fitted dose curve; in most records, active means well fitted curve in the direction sought with a large enough effect; inconclusive means small, poorly fitted or top-dose-only effect, or another doubt; inactive means no such curve, though single readings can be large; an effect the other way counts as inactive or inconclusive.

SMILES | rTrxR1 inhibitor | TrxR1 substrate | Giardia kill | PI4K2A inh | GALK inh | FBPA coupling cs
CC1=CC(=C2C(=O)c3ccccc3C2=O)C=C(C)N1C | 0 | 0 | 0 | 0 | 0 | 0
CCCCCN1C=CC(=C2C(=O)c3ccccc3C2=O)C=C1 | 0 | 0 | -92 | ? | 0 | 0
COc1ccccc1CCNC(=O)Cc1c(C)c2cc(Cl)c(O)cc2oc1=O | 79µM | 0 | - | 0 | - | -
CCOc1ccc(NC(=S)Nc2cccc3cnccc23)cc1 | ? | 0 | 0 | 0 | 0 | -45
O=C1C=CC(=O)N1Cc1ccncc1 | ? | 0 | 0 | 0 | - | -
N=C(N)SCc1ncccc1O | 32µM | 0 | 0 | 0 | 0 | 0
Cc1ccc(NC(=O)N2CCC(CN3CCCCCC3)CC2)c(Cl)c1 | ? | 0 | - | 0 | - | -
O=C(Nc1ccc(Cl)cc1N1CCOCC1)C1CCCCC1 | 0 | 0 | 0 | 0 | 0 | 0
c1ccc(CSc2nnc(SCc3ccccn3)s2)nc1 | 0 | 0 | 0 | 0 | 0 | 0
CCCC(=O)Nc1ccc2c(c1)nc1n2CCN(CCOC)C1 | ? | 0 | 0 | 0 | 0 | 0
CCCCOc1ccccc1NC(=O)C=C(C)C | 0 | 0 | 0 | 0 | 0 | 0
COCc1cc(=O)n2[nH]c(C(F)(F)F)nc2n1 | 0 | 0 | 0 | 0 | 0 | 0
CCCCOC(=O)CCN1C(=O)/C(=C/c2ccccc2)SC1=S | - | - | - | 0 | - | -
CCS(=O)(=O)c1ncc(Cl)c(C(=O)N2CCN(c3ccc(OC)cc3)CC2)n1 | 3.2µM | 0 | - | 0 | - | -
Cc1oc(C)c2c(=O)ccc3c(c12)OC(N)=C(C#N)C3c1ccccc1 (centres undefined) | 0 | 0 | 0 | 0 | 0 | 0
COc1ccccc1N(CC(=O)NCc1ccco1)S(=O)(=O)c1ccc(C)cc1 | 32µM | 0[0.0914 µM] | 0 | 0 | 0 | 0
Cc1nnc(N/N=C/c2ccco2)n1N | 0 | 0 | 0 | ? | 0 | -42
COCCn1c(C)cc(O)c(C(c2ccc(OC)cc2)N2CCN(c3ccccc3)CC2)c1=O (centres undefined) | 14.1µM | 0 | - | 0 | - | -
CCn1c(Cl)c(C=O)s/c1=N\S(=O)(=O)c1ccccc1 | 1.4µM | 0 | 0 | 0 | 0 | 0
C/C(Cn1nnc([N+](=O)[O-])n1)=N\NC(=O)c1ccncc1 | 0 | 0 | 0 | 0 | 0 | -40
Cc1cc(C)n(-c2nc(NC(C)C)nc(NC(C)(C)C)n2)n1 | 0[0.0914 µM] | 0[0.0914 µM] | 0 | - | - | -
O=C1NC(=S)SC1=Cc1ccccc1Cl | 0 | 0 | 0 | 0 | - | -
CCOC(=O)c1c(NC(=O)c2nc(S(C)(=O)=O)ncc2Cl)sc(C(C)=O)c1C | 1.4µM | 0 | - | 0 | - | -
Brc1cccc(C2Nc3cccc4cccc(c34)N2)c1 | 56.2µM | 0 | 0 | 0 | 0 | 0
CCc1cc(=O)oc2cc(OC(=O)CN3C(=O)NC4(CCCC4)C3=O)ccc12 | ? | 0 | 0 | 0 | 0 | -
SMILES | rTrxR1 inhibitor | TrxR1 substrate | Giardia kill | PI4K2A inh | GALK inh | FBPA coupling cs
S=c1[nH]c2cc3ccccc3cc2[nH]1 | 0 | 0 | 0 | 0 | 0 | -53.1!
CCN1CCN(C(c2ccccc2Cl)c2c(O)cc(C)n(Cc3ccco3)c2=O)CC1 (centres undefined) | 8.91µM | 0 | - | 0 | - | -
Cc1ccc(S(=O)(=O)N2CCc3nc(-c4ccccc4)c4c(c3C2)CO[C@@H](C)C4)cc1 | - | - | - | - | - | 0
Cc1c(NC(=O)c2sc3ccccc3c2Cl)cccc1-c1nc2ccccc2o1 | 0 | 0 | - | 0 | - | -
O=C1NN(c2cccc(Br)c2)C(=O)/C1=C\c1ccccc1 | 11µM | ? | 0 | 0 | 0 | 0
C[C@H](NC(=O)OC(C)(C)C)c1nnc(SCc2c(F)cccc2Cl)o1 | 0[11.4 µM] | 0 | - | 0 | - | -
CC(C)(C)n1ncc2c(=O)n(Cc3ccccc3SC(F)(F)F)cnc21 | 0 | 0 | - | - | - | -
COc1cccc(N(CC(=O)NCCSCc2ccco2)S(=O)(=O)c2ccccc2)c1 | 0 | 0 | 0 | 0 | 0 | 0
NC(=S)N=Nc1ccc(NN=C(N)N)cc1 | 20µM | 0 | 0 | 0 | - | 0
Cc1cc2nccc(C)c2cc1C | 0 | 0 | - | - | - | -
